The list is not random: actives were taken first. Their share in the collection is about 4.8%.
hgDAF12 agonist = agonists of H. glycines DAF-12 nuclear receptor; actives 1.8% (n = 370,000); AID 687014; activation, % at 6.8 µM; HEK293 GAL4-hgDAF12 UAS-luciferase reporter, agonist luminescence; normalized to butyrate control;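 active = activation above a cutoff set at the mean of all screened compounds plus 3 SD, cut at about 10% in these data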
ssDAF12 agonist = activates DAF-12 receptor from parasite S. stercoralis | actives 1% (n = 370,000) | HEK293 ssDAF-12/GRIP1 lit1-tk-luc reporter, luminescence; % of 3 µM dafachronic acid response | activation, % at 6.8 µM;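 active = activation above the mean over all tested compounds plus 3 SD, cut at about 0.9% in these data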
DAX1 inh-1 = DAX1 (NR0B1) inhibition, primary screen | HEK293T StAR-luciferase reporter, SF-1/DAX-1 repression relief | inhibition, % at 6.8 µM | actives 1.1% (n = 370,000) | AID 652010;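 active = inhibition above the mean over all tested compounds plus 3 SD, cut at about 3.6% in these data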;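 note: higher inhibition means more luminescence from relief of DAX-1 repression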
hcDAF-12 act = activators of H. contortus DAF-12 nuclear receptor | AID 652067 | activation, % at 6.8 µM | actives 1.4% (n = 370,000) | HEK293 hcDAF-12 lit1-tk-luc reporter, luminescence; 0% DMSO, 100% Δ7-dafachronic acid;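 active = activation above the mean of all tested compounds plus 3 SD, cut at about 5.5% in these data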
SMARCA2 act = increases SMARCA2 function in MMTV reporter cells; MG213 cells, MMTV-luciferase reporter, dexamethasone, overnight; activation, % at 9.1 µM; actives 1% (n = 370,000); AID 652017; in the data active = activation above about 7.8%
DAX1 inh-2 = inhibits human nuclear receptor DAX1. HEK293 Gal4-DAX1 luciferase reporter, luminescence. inhibition, % at 6.75 µM. actives 0.99% (n = 340,000). AID 504766;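 active = inhibition above the mean over all tested compounds plus 3 SD, cut at about 4.2% in these data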;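 note: inhibition shows as a rise in luminescence from relieved DAX1 repression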
Target sequence (P51843 207-470 limits assumed): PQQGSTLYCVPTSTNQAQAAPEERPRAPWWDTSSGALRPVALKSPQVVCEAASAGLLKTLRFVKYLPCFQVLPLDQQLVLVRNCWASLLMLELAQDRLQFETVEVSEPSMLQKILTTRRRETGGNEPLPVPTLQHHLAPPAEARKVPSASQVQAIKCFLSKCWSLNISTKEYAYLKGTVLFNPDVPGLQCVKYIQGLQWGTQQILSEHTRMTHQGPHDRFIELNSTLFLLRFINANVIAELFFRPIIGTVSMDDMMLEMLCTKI
DAX1 conf = confirmation of human DAX1 (NR0B1) inhibitors; shares compounds with DAX1 inh-1; inhibition, % at 6.8 µM; actives 87% (n = 2,400); HEK293T StAR-promoter luciferase reporter, SF-1/DAX-1 repression;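 active = inhibition above the average of every tested compound plus 3 SD, cut at about 3.8% in these data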;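 note: active compounds raise luminescence by relieving repression of the StAR reporter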
SF1 mutant ctr = nonselective inhibitor or artifact in SF-1 mutant DAX1 counter-screen. actives 78% (n = 2,400). shares compounds with DAX1 inh-1. HEK293 StAR-luciferase, SF-1 AF2 mutant, luminescence. inhibition, % at 6.8 µM;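 active = inhibition above the mean of all tested compounds plus 3 SD, cut at about 3% in these data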
SMARCA2 conf = SMARCA2 activation, confirmation screen. shares compounds with SMARCA2 act. MG213 cells, MMTV-luciferase with dexamethasone, luminescence, overnight; MG213 cells expressing E1A, Rb sequestered; DMSO wells 0%, reference activator 100%. activation, % at 9.1 µM. actives 30% (n = 3,500). AID 652260;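 active = activation above its plate's cutoff, the mean activation of tested wells plus 3 SD, cut at about 7.9% in these data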
GAL4-VP16 Luc = GAL4-VP16 reporter activation counter-screen | shares compounds with SMARCA2 act | HEK293 GAL4-VP16 pG5luc reporter, luciferase luminescence; scaled: DMSO wells 0%, SAHA wells 100% | activation, % at 9.1 µM | actives 41% (n = 3,500) | AID 686939;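 active = activation above the solvent-only control well mean plus 3 SD, averaged across control plates, cut at about 5.2% in these data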
LXR ag = activates human LXR-beta, counter-screen for hcDAF-12 agonists; shares compounds with hcDAF-12 act; 3,400 tested, under 10 active; HEK293 Gal4-LXR tk-luc reporter, luminescence, 24 h; normalized: DMSO 0%, positive control 100%; activation, % at 6.8 µM;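 active = mean percent activation of the reporter above a cutoff set as the average over tested compounds plus their standard deviation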
hcDAF12 conf = confirmation of H. contortus DAF-12 agonists | shares compounds with hcDAF-12 act | HEK293 hcDAF-12 lit1-tk-luc reporter, luminescence; % of Δ7-dafachronic acid response | activation, % at 6.8 µM | actives 61% (n = 3,400) | AID 743032;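 active = mean activation across triplicate tests above the threshold derived from the earlier primary screen, cut at about 5.5% in these data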
hgDAF12 conf = confirmation of H. glycines DAF-12 agonists. AID 743050. actives 80% (n = 3,300). HEK293 GAL4-hgDAF12 luciferase reporter, agonist mode; percent of butyrate response. activation, % at 6.8 µM. shares compounds with hgDAF12 agonist;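 active = mean activation over triplicate wells above the hit cutoff derived from the earlier primary screen, cut at about 11% in these data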
LXRb DAF12 ctr = LXR-beta agonism as DAF-12 counter-screen. shares compounds with hgDAF12 agonist. activation, % at 6.8 µM. 3,300 tested, under 10 active. HEK293 Gal4-LXR luciferase reporter, 24 h;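 active = mean activation of the triplicate above a set limit carried over from the primary screen, none filed active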
Of the large screens only hits and unclear results are named; the others gave an inactive call (follow-up assays come after a bar, where shown).

COc1cccc(C(=O)/C=C2\Sc3ccccc3N2C)c1	hgDAF12 agonist 28.2, ssDAF12 agonist 2.6, DAX1 inh-1 5.4, hcDAF-12 act 13.0 | DAX1 conf 11.4 | SF1 mutant ctr 10.0 | LXR ag inactive | hcDAF12 conf 9.1 | hgDAF12 conf 21.6 | LXRb DAF12 ctr inactive
COc1ccc2nc(NC(=O)C3COc4ccccc4O3)sc2c1 (centres undefined)	hgDAF12 agonist 18.7, DAX1 inh-1 5.6, hcDAF-12 act 6.4 | DAX1 conf 12.3 | SF1 mutant ctr 7.6 | hgDAF12 conf 11.5 | LXRb DAF12 ctr inactive
CCC(=O)Nc1ccc(OCc2nc3ccccc3s2)cc1	hgDAF12 agonist 19.6, ssDAF12 agonist 2.5, DAX1 inh-1 9.4, hcDAF-12 act 11.0 | DAX1 conf 15.0 | SF1 mutant ctr 7.7 | LXR ag inactive | hcDAF12 conf 10.8 | hgDAF12 conf 16.5 | LXRb DAF12 ctr inactive
CCOc1ccc(/C=N/Nc2ccccn2)cc1OC	hgDAF12 agonist 15.8, DAX1 inh-1 6.7 | DAX1 conf 8.3 | SF1 mutant ctr 4.4 | hgDAF12 conf 13.4 | LXRb DAF12 ctr inactive
C/C(=N\NC(=S)Nc1ccccc1C)C1Cc2ccccc2C(=O)O1 (centres undefined)	none
O=C(Cc1nc2ccccc2[nH]1)c1ccc([N+](=O)[O-])cc1	none
N/C(=N\OC(=O)c1cccc(Br)c1)c1ccc(Br)cc1	none
O/N=C/c1ccn(-c2ccc(Br)cc2)c1	hgDAF12 agonist 14, DAX1 inh-1 5.6, DAX1 inh-2 4.5 | DAX1 conf 5.9 | SF1 mutant ctr inactive | hgDAF12 conf inactive | LXRb DAF12 ctr inactive
COc1ccccc1N1CCN(S(=O)(=O)c2ccccc2)CC1	none
O=C(CSc1nnc(CNC(=O)c2ccc(F)cc2)o1)NCc1ccc2c(c1)OCO2	none
O=C1C(=Cc2cccs2)CCc2ccccc21	hgDAF12 agonist 18.0, ssDAF12 agonist 1.4, DAX1 inh-1 7.7, hcDAF-12 act 9.4, SMARCA2 act 10.1 (no result: DAX1 inh-2) | DAX1 conf 11.9 | SF1 mutant ctr 6.2 | SMARCA2 conf 8.2 | GAL4-VP16 Luc 7.0 | LXR ag inactive | hcDAF12 conf 8.7 | hgDAF12 conf 18.5 | LXRb DAF12 ctr inactive
COc1ccc2nc(NC(=O)c3ccoc3C)sc2c1	hgDAF12 agonist 14.8, DAX1 inh-1 5.5, hcDAF-12 act 9.9 | DAX1 conf 14.2 | SF1 mutant ctr 4.4 | LXR ag inactive | hcDAF12 conf 5.9 | hgDAF12 conf 19.1 | LXRb DAF12 ctr inactive

Screening results as filed in PubChem BioAssay.
